Data as given in PubChem BioAssay AID430 (Sanford-Burnham Center for Chemical Genomics, 2006).
Hit rate of the full screen: of about 63,000 compounds, about 1,100 (1.7%) were called active. Shown is part of a subset that was picked to be rich in actives. Potency and affinity values are given separately. A number with no mark means an inactive call. No stated cut-off is given here; in the data, active means cytotoxicity above about 50%; inactive means the rest.

experiment: HPDE-C7 pancreatic duct cell viability loss – fluorescence, HTS (AID 430); conditions: HPDE-C7 pancreatic duct cells viability, at 10 µM, active compounds read high;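 further: cells exposed to compound for 48 hours before viability readout; 0% = vehicle and 100% = reference cytotoxic drug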

| Compound | cytotoxicity |
| --- | --- |
| CN1CCN(c2nc(-c3ccccc3)nc3c2oc2ccccc23)CC1 | -10% |
| CCCCN(C)S(=O)(=O)c1ccc(C(=O)Nc2nnc(-c3cccs3)o2)cc1 | 59.9% (active) |
| CC1=CC(C)(C)N2C(=O)C3(C(C#N)=C(N)Oc4cc(C)oc(=O)c43)c3cccc1c32 (stereo unspecified) | 1.3% |
| Cc1cc2n(n1)C(c1ccc(O)cc1)Nc1ccccc1-2 (stereo unspecified) | 7.9% |
| Cc1cnc(C(=O)Nc2ccc(N3CCN(C(=O)OC(C)(C)C)CC3)cc2)cn1 | 50.5% (active) |
| CCOC(=O)COc1cccc2c(=O)n(CC(=O)N3CCN(C(=O)OCC)CC3)ccc12 | -9.2% |
| C=CCn1c(SCC(=O)NCc2ccco2)nc2sc3c(c2c1=O)CCCCC3 | 2.9% |
| CC(=O)Nc1ccc(C(=O)CS(=O)(=O)c2ccc(C)cc2)cc1 | -17.2% |
| O=C(Cn1c(CO)nc2ccccc21)Nc1cc(C(F)(F)F)ccc1N1CCOCC1 | 5.6% |
| O=C(c1ccc(Br)o1)N1CCN(Cc2ccc3c(c2)OCO3)CC1 | -8.7% |
| COc1ccccc1OCc1nc(C#N)c(NCc2ccco2)o1 | 3.4% |
| COc1cc(NC(=O)Nc2ccccc2)c(OC)cc1NC(=O)CN1CCCCC1 | 6.1% |
| Cc1nnc2sc(-c3cccc(NC(=O)c4ccc(-c5cccc(Cl)c5)o4)c3)nn12 | 0.6% |
| O=C(CN1C(=O)c2ccccc2S1(=O)=O)N1CCN(Cc2ccc3c(c2)OCO3)CC1 | -4.2% |
| CC(NC(=O)Cc1ccsc1)c1ccc(S(N)(=O)=O)cc1 (stereo unspecified) | 5.5% |
| Cc1ccnc(SCC(=O)O)n1 | -31.8% |
| Cc1cc(C)c2c(CN3CCN(C/C=C/c4ccccc4)CC3)cc(=O)oc2c1 | 69.9% (active) |
| Cc1ccc(C2C=C(c3ccccc3OC(F)F)Nc3ncnn32)cc1 (stereo unspecified) | -8.7% |
| Cc1ccc(C)c(CN2CCCNC2=O)c1 | -5.7% |
| CCCCNC(=O)c1ccccc1C(=O)NCCCC | -5.7% |
| COc1nc(NC23CC4CC(CC(C4)C2)C3)nc(OC)n1 | -8% |
| CCn1c2ccccc2c2nnc(SCC(=O)NC(C(=O)OC)C(C)C)nc21 (stereo unspecified) | 0.5% |
| Cc1cccc(C)c1NC(=O)N1CCC(n2cnc3ccccc32)CC1 | -24.3% |
| O=C(CCn1c(=O)oc2ccccc21)N1CCN(c2ccccc2Cl)CC1 | 56.7% (active) |

| Compound | cytotoxicity |
| --- | --- |
| Cc1ccccc1NC(=O)N1CCCC(c2nc(-c3ccc(C(C)C)cc3)no2)C1 (stereo unspecified) | 33.3% |
| Cc1cc(NC(=O)C(C)(C)C)no1 | -22.1% |
| CCN(C(=O)c1coc(=O)c(Br)c1)c1ccc2c(c1)OCO2 | 74.4% (active) |
| CCCCCCC1CC(CSc2ncn[nH]2)OC1=O (stereo unspecified) | 6.8% |
| O=c1c2ccccc2nc(SCc2nnc(-c3ccccc3Br)o2)n1Cc1ccco1 | 14.1% |
| Cn1nnnc1Sc1ncnc2scc(-c3ccccc3)c12 | 2.6% |
| Cc1ccc(S(=O)(=O)C(C#N)c2nc3ccccc3nc2N2CCC(C)CC2)cc1 (stereo unspecified) | 5.7% |
| CCOC(=O)Cn1cnc2c(C#N)c3n(c2c1=O)CCCCC3 | -8.7% |
| O=C1c2ccccc2C(=O)N1CCSc1nncs1 | -8.3% |
| Oc1c(C(c2cccs2)N2CCN(c3ccccc3)CC2)sc2ncnn12 (stereo unspecified) | -10% |
| O=C(Nc1ccc(-c2nc3ccccc3o2)cc1)c1ccc2c(c1)OCO2 | 2% |
| CN(CC(=O)Nc1ccc(C#N)cc1)Cc1ccc(Cl)cc1 | 6.1% |
| CCN1C(=O)c2cccc3c(S(=O)(=O)Nc4ncccc4C)ccc1c23 | 23.7% |
| Cc1cccc(S(=O)(=O)C(C#N)c2nc3ccccc3nc2N2CC(C)OC(C)C2)c1 (stereo unspecified) | 7.1% |
| CCc1cc2c(N3CCN(c4nnc(CC)s4)CC3)ncnc2s1 | 15.2% |
| Cc1cc(C)nc(SCC(=O)c2ccc(O)cc2O)n1 | -21% |
| Cc1cc(C)nc(N2CCC(C(=O)N3CCN(c4cc(Cl)ccc4C)CC3)CC2)n1 | 59.5% (active) |
| COc1ccc(-c2[nH]ncc2Oc2ccccc2OC)c(O)c1 | 6.8% |
| COc1ccc(C(=O)Oc2c(CN3CCOCC3)cc(Cl)c3cccnc23)cc1OC | 7.4% |
| Cc1cccc(S(=O)(=O)c2c(N)n(/N=C/c3ccco3)c3nc4ccccc4nc23)c1 | 26.6% |
| CCCCN(CC)S(=O)(=O)c1ccc(C(=O)Nc2nnc(COC)o2)cc1 | 17.5% |
| COc1ccc2sc(C)nc2c1NC(C)=O | -5.3% |
| Cc1csc(SCC(=O)Nc2c(C)n(C)n(-c3ccccc3)c2=O)n1 | 3.8% |
| CCCCOc1ccccc1NC(=O)Cn1c(-c2nonc2N)nc2ccccc21 | 55.1% (active) |

| Compound | cytotoxicity |
| --- | --- |
| O=C1OCCC1N1C(=O)c2ccccc2S1(=O)=O (stereo unspecified) | -4.1% |
| COC(=O)Nc1sccc1C(=O)Nc1sccc1C(=O)OC | 3.5% |
| O=C(NC1CCCC1)C1CC(=O)N(C2CCCCCCC2)C1 (stereo unspecified) | -18% |
| CCCc1nc2ccccc2c(C(=O)OC2CCOC2=O)c1CC (stereo unspecified) | -7.5% |
| CCN(c1ccccc1)S(=O)(=O)c1ccc(C(=O)Nc2nnc(COC)o2)cc1 | 60.9% (active) |
| O=C(NC(C(=O)c1ccccc1)n1ccc(=O)[nH]c1=O)c1ccccc1 (stereo unspecified) | 23.4% |
| COc1ccc(NS(=O)(=O)c2ccc(C)c(C(=O)O)c2)cc1 | 5% |
| CCOC(=O)C1C(=O)CC(C)(O)C(C(=O)OCC)C1c1ccccc1OC (stereo unspecified) | -17.4% |
| CCn1ncc(C2=NOC(C(=O)NCc3ccccc3)C2)c1C (stereo unspecified) | 54.7% (active) |
| COc1ccc(C(=O)OCn2nnc3ccccc3c2=O)cc1OC | 6.3% |
| N#CCSc1nc2cc(C(=O)N3CCC(C(N)=O)CC3)ccc2c2nc3ccccc3n12 | 75.7% (active) |
| Cc1ccc(NC(=O)Nc2ccc3c(c2)N(C)C(=O)CS3)nc1 | -4.8% |
| CC(C)(C)C1CCc2nc(NC(=O)Cc3cn4ccsc4n3)sc2C1 (stereo unspecified) | 57.3% (active) |
| O=C1NC2(CCCC2)N=C1c1ccc(Cl)cc1 | -2.7% |
| O=C(Nc1ccccc1Cl)c1c(F)c(F)c(F)c(F)c1F | -8.2% |
| CC(C)(C)C1CCc2c(sc(NC(=O)c3cc(C4CC4)on3)c2C#N)C1 (stereo unspecified) | 30.3% |
| COc1ccc(N(C(=O)CNC(=O)c2ccco2)C(C(=O)NC2CCCCC2)c2ccco2)cc1 (stereo unspecified) | -2.6% |
| CCOC(=O)CC(=O)CSc1nc(N)c(C#N)c(-c2ccc(Cl)cc2)c1C#N | 54.7% (active) |
| O=c1[nH]c(-c2ccc(Cl)cc2)nc2c1cnn2-c1ccccc1 | 3.6% |
| O=C(NCc1ccc2c(c1)OCO2)c1ccc2c(=O)n(C3CCCC3)c(=O)[nH]c2c1 | 2.7% |
| COc1cc(CCC(=O)OCC(=O)Nc2ncc(Cl)cc2Cl)cc(OC)c1OC | -7.2% |
| COC(=O)c1c(C)oc(C)c(C(=O)OC)c1=O | 1.7% |
| Cc1ccccc1OCC(O)Cn1c(SC(C)C)nc2c1c(=O)[nH]c(=O)n2C (stereo unspecified) | 0.7% |
| Cc1cc(-c2ccccc2)c2c3c(cn2n1)c(=O)n(C)c(=O)n3C | 2.6% |

| Compound | cytotoxicity |
| --- | --- |
| O=C(c1ccco1)N1CCN(c2nc(C3CC3)nc3sc4c(c23)CCCC4)CC1 | 53.5% (active) |
| CCn1c(Cc2ccccc2)nnc1SCC(=O)Nc1cc(C)on1 | 4.4% |
| COC(=O)c1ccc(C(=O)Nc2ccc(N)cc2N)cc1 | -13.9% |
| O=C(Nc1ccccc1N1CCN(C(=O)c2ccc(Cl)cc2)CC1)c1cc2ccccc2o1 | -2.7% |
| Cc1c(NC(=O)c2ccc3c(c2)OCO3)cccc1-c1nc2ccccc2o1 | -9.8% |
| COc1ccc(C(=O)N(Cc2ccco2)Cc2cc3cc(C)ccc3[nH]c2=O)cc1OC | 4.2% |
| CCN(CC)CCNc1nc(-c2ccco2)c2c(c1C#N)CC(C)(C)OC2 | -14.1% |
| COc1ccccc1C(=O)N1CCN(C(=O)COc2cccc(C)c2)CC1 | -7.6% |
| CC(C)CC(=O)Nc1cccc(-c2cn3ccsc3n2)c1 | 2.6% |
| Cc1c(-c2ccccc2)nc(N)c(C#N)c1-c1ccco1 | -4.2% |
| COc1ccc(C2=NOC(C(=O)NCc3ccccc3)C2)cc1 (stereo unspecified) | 54.5% (active) |
| CCn1c(C(=O)NCc2cccnc2)cc2sc(Cl)cc21 | 1.8% |
| Cc1ccc(S(=O)(=O)CCc2nnc(NC(=O)c3cnccn3)s2)cc1 | -8.2% |
| CCc1nnc(NC2=NCCC2)s1 | -21.5% |
| CS(=O)(=O)N1CCc2cc(S(=O)(=O)Nc3ccc4oc5c(c4c3)CCCC5)ccc21 | 80% (active) |
| CCOc1cccc(CN2CCN(c3cccc(C(F)(F)F)c3)CC2)c1O | -3.2% |
| COC(=O)c1sc(NC(=O)c2ccco2)nc1C | -3.5% |
| CC1CCN(S(=O)(=O)c2ccc(NC(=O)c3cccs3)cc2)CC1 | 19.6% |
| Cc1ccc(-n2c(Cn3cnc4ccccc43)nnc2SCC(=O)O)cc1 | -16.2% |
| Cc1ccnc(NS(=O)(=O)c2ccc(NS(=O)(=O)Cc3ccccc3)cc2)n1 | -21.7% |
| O=C(C1CC1)N1CCc2cc(Br)cc(S(=O)(=O)NCCN3CCOCC3)c21 | -14.7% |
| Cc1ccc(C2CC(=O)Nc3cc4c(cc32)OCCO4)s1 (stereo unspecified) | -4.6% |
| O=C(O)CCC(=O)Nc1ccc(C(=O)OC2CCCCC2)cc1 | -4.7% |
| COc1ccc(C(=O)C(c2ccccc2)N2CCOCC2)cc1 (stereo unspecified) | -4.6% |
